Test results from PubChem BioAssay (NCATS).
“And” between values parts separate entries of the source, which are not always exact repeats. Identical values can stand only once. Inconclusive results are not listed. The source made the active and inactive calls. Calls follow the shape of the dose curve; as a rule, active = well fitted curve in the direction sought with a large enough effect; inconclusive = small, poorly fitted or top-dose-only effect, or another doubt; inactive = no such curve, though single readings can be large; an effect the other way counts as inactive or inconclusive.

Key:
HEK293 = experiment: Cytotoxic Profiling of Annotated Libraries Using Quantitative High-Throughput Screening (AID 1296008); settings: Five cell lines viability, CellTiter-Glo ATP luminescence, 48-72 h; max response: active compounds read low; also: nearly all actives have a fitted effect of over 60% in size; also: potency is read from the fitted curve at half-maximal effect
In short: (§1)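 Cells exposed to compounds for 48 or 72 hr at 37 degrees Celsius. Viability read as ATP-coupled luminescence with CellTiter-Glo after 10 min at room temperature.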

HaCat [1] = experiment: as above; settings: Five cell lines viability, CellTiter-Glo ATP luminescence, 48-72 h; max response: active compounds read low
In short: as §1

KB-3-1 = experiment: as above; settings: Five cell lines viability, CellTiter-Glo ATP luminescence, 48-72 h; max response: active compounds read low
In short: as §1

NIH3T3 [2] = experiment: as above; settings: Five cell lines viability, CellTiter-Glo ATP luminescence, 48-72 h; max response: active compounds read low
In short: as §1

HEK293T [3] = experiment: qHTS assay to identify novel small-molecules to repurpose for Merkel cell carcinoma treatment (AID 1296009); settings: MCC and control cell lines, CellTiter-Glo viability, 72 h; at 44.8 µM (top of the series); also: nearly all actives have a fitted effect of over 60% in size; also: potency is read from the fitted curve at half-maximal effect
In short: (§2)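 Cells were incubated with compound for 72 hr at 37 degree celsius before CellTiter-Glo addition. Luminescence was normalized with no-cell wells as full cytotoxicity and DMSO as baseline.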

MCC-26 = experiment: as above; settings: MCC and control cell lines, CellTiter-Glo viability, 72 h; series mostly up to 46 µM
In short: as §2

C33A = experiment: Primary qHTS to identify gynecologic anti-cancer compounds using libraries of approved drugs and bioactive compounds (AID 1345084); settings: Gynecologic cancer cell panel viability, ATPlite luminescence, 48 h; series mostly up to 57.5 µM; also: nearly all actives have a fitted effect of over 55% in size
In short: (§3)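 In this quantitative HTS, cell killing is estimated from loss of ATP-dependent luciferase light. Cells see five compound concentrations over a 48 h exposure.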

CASKI = experiment: as above; settings: Gynecologic cancer cell panel viability, ATPlite luminescence, 48 h; series mostly up to 57.5 µM
In short: as §3

HeLa = experiment: as above; settings: Gynecologic cancer cell panel viability, ATPlite luminescence, 48 h; series mostly up to 57.5 µM
In short: as §3

Hek293T [4] = experiment: as above; settings: Gynecologic cancer cell panel viability, ATPlite luminescence, 48 h, control line for the selectivity index; series mostly up to 57.5 µM
In short: as §3

JEG-3 = experiment: as above; settings: Gynecologic cancer cell panel viability, ATPlite luminescence, 48 h; series mostly up to 57.5 µM
In short: as §3

MCC-13 = experiment: qHTS assay to identify novel small-molecules to repurpose for Merkel cell carcinoma treatment (AID 1296009); settings: MCC and control cell lines, CellTiter-Glo viability, 72 h; series mostly up to 46 µM; also: nearly all actives have a fitted effect of over 60% in size; also: potency is read from the fitted curve at half-maximal effect
In short: as §2

MKL-1 = experiment: as above; settings: MCC and control cell lines, CellTiter-Glo viability, 72 h; series mostly up to 46 µM
In short: as §2

MKL-2 = experiment: as above; settings: MCC and control cell lines, CellTiter-Glo viability, 72 h; series mostly up to 46 µM
In short: as §2

WaGa = experiment: as above; settings: MCC and control cell lines, CellTiter-Glo viability, 72 h; series mostly up to 46 µM
In short: as §2

CAOV3 = experiment: Primary qHTS to identify gynecologic anti-cancer compounds using libraries of approved drugs and bioactive compounds (AID 1345084); settings: Gynecologic cancer cell panel viability, ATPlite luminescence, 48 h; series mostly up to 57.5 µM; also: nearly all actives have a fitted effect of over 55% in size
In short: as §3

UISO = experiment: qHTS assay to identify novel small-molecules to repurpose for Merkel cell carcinoma treatment (AID 1296009); settings: MCC and control cell lines, CellTiter-Glo viability, 72 h; series mostly up to 46 µM; also: nearly all actives have a fitted effect of over 60% in size; also: potency is read from the fitted curve at half-maximal effect
In short: as §2

Es-2 = experiment: Primary qHTS to identify gynecologic anti-cancer compounds using libraries of approved drugs and bioactive compounds (AID 1345084); settings: Gynecologic cancer cell panel viability, ATPlite luminescence, 48 h; series mostly up to 57.5 µM; also: nearly all actives have a fitted effect of over 55% in size
In short: as §3

HACAT [5] = experiment: qHTS assay to identify novel small-molecules to repurpose for Merkel cell carcinoma treatment (AID 1296009); settings: MCC and control cell lines, CellTiter-Glo viability, 72 h; at 44.8 µM (top of the series) unless noted; also: nearly all actives have a fitted effect of over 60% in size; also: potency is read from the fitted curve at half-maximal effect
In short: as §2

NIH3T3 [6] = experiment: as above; settings: MCC and control cell lines, CellTiter-Glo viability, 72 h; at 44.8 µM (top of the series) unless noted
In short: as §2
% is scaled to controls: 0 for no effect and ±100 for the full control effect.

O=C(NOC[C@H](O)CO)c1ccc(F)c(F)c1Nc1ccc(I)cc1F
inactive: outcome (HEK293) | max response (KB-3-1) 4.78% and 5.99% | outcome (HEK293T [3]) | Potency (MCC-26) | Potency (C33A) | Potency (CASKI) | Potency (HeLa) | Potency (Hek293T [4]) | Potency (JEG-3)
active: Potency (HaCat [1]) 8.33 µM and 23.1 nM | Potency (NIH3T3 [2]) 6.51 µM

CCCS(=O)(=O)Nc1ccc(F)c(C(=O)c2c[nH]c3ncc(Cl)cc23)c1F
inactive: max response (HaCat [1]) -1.82% | max response (KB-3-1) -9.42% and -0.0181% | max response (NIH3T3 [2]) -18.6% | Potency (MCC-13) | Potency (MCC-26) | Potency (MKL-1) | Potency (MKL-2) | Potency (WaGa) | Potency (C33A) | Potency (CAOV3) | Potency (CASKI) | Potency (HeLa) | Potency (Hek293T [4]) | Potency (JEG-3)
active: Potency (HEK293) 14.8 µM

NNCCc1ccccc1
inactive: max response (HEK293) -15.3% | max response (HaCat [1]) -0.0842% and -11.1% | max response (KB-3-1) -10.1% and -6.14% | max response (NIH3T3 [2]) 1.01% | Potency (MCC-13) | Potency (MKL-1) | Potency (MKL-2) | Potency (UISO) | Potency (WaGa) | Potency (C33A) | Potency (CAOV3) | Potency (CASKI) | Potency (Es-2) | Potency (HeLa) | Potency (Hek293T [4]) | Potency (JEG-3)

Cc1c(CN2CCN(C(=O)C(C)C)CC2)sc2c(N3CCOCC3)nc(-c3cnc(N)nc3)nc12
inactive: Potency (WaGa)
active: Potency (HEK293) 0.187 µM | Potency (HaCat [1]) 1.05 µM | Potency (KB-3-1) 0.148 µM | Potency (NIH3T3 [2]) 0.469 µM | Potency (MCC-26) 0.662 µM

COc1ccc(CC2=NN3C([C@@H](CCc4ccccc4)[C@@H](C)O)=NC(C)C3C(=O)N2)cc1OC (stereo not given in full)
inactive: max response (HEK293) -3.77% | max response (HaCat [1]) -7.5% | max response (KB-3-1) 9.1% | max response (NIH3T3 [2]) 0.654% | Potency (MCC-13) | Potency (MCC-26) | Potency (MKL-1) | Potency (MKL-2) | Potency (UISO) | Potency (WaGa)

C[C@]1(c2nc3c(C(N)=O)cccc3[nH]2)CCCN1
inactive: max response (HEK293) -23.2% | max response (HaCat [1]) -38.2% | max response (KB-3-1) -0.184% | max response (NIH3T3 [2]) -22% | Potency (MCC-13) | Potency (MCC-26) | Potency (MKL-1) | Potency (MKL-2) | Potency (UISO) | Potency (WaGa)

CCOC(=O)N1CCC(=C2c3ccc(Cl)cc3CCc3cccnc32)CC1
inactive: max response (HaCat [1]) -16.9% and -8.21% | outcome (KB-3-1) | max response (NIH3T3 [2]) -21% and -12% | Potency (MCC-13) | Potency (MCC-26) | Potency (MKL-1) | Potency (MKL-2) | Potency (UISO) | Potency (C33A) | Potency (CAOV3) | Potency (CASKI) | Potency (Hek293T [4]) | Potency (JEG-3)
active: Potency (HEK293) 18.7 µM and 18.8 µM

Cc1cc(C=c2sc3nc4ccccc4n3c2=O)c(C)n1-c1ccccc1
inactive: max response (HEK293) -0.0904% | outcome (HaCat [1]) | max response (KB-3-1) 1.4% | max response (NIH3T3 [2]) -1.17% | outcome (HACAT [5]) | Potency (MCC-13) | Potency (MKL-1) | Potency (MKL-2) | Potency (UISO) | Potency (WaGa)

CC[C@@H](C)[C@H](NC(=O)[C@H](CC1CCCCC1)NC(=O)c1ccno1)C(=O)N1CCC2(CCc3ccccc32)CC1
inactive: max response (HEK293) -11.2% | outcome (HaCat [1]) | max response (KB-3-1) -5.09% and 8.53% | max response (NIH3T3 [2]) -7.84% and -2.63% | outcome (HACAT [5]) | Potency (MCC-13) | Potency (MKL-1) | Potency (MKL-2) | Potency (UISO) | Potency (WaGa) | Potency (C33A) | Potency (CAOV3) | Potency (CASKI) | Potency (Es-2) | Potency (HeLa) | Potency (Hek293T [4]) | Potency (JEG-3)

O=c1ncn2nc(Sc3ccc(F)cc3F)ccc2c1-c1c(Cl)cccc1Cl
active: Potency (HEK293) 13.2 µM
inactive: max response (HaCat [1]) -4.37% | max response (KB-3-1) -0.339% | Potency (MCC-13) | Potency (MCC-26) | Potency (MKL-1) | Potency (MKL-2)

OCCn1cc(-c2cnc3nnn(Cc4ccc5ncccc5c4)c3n2)cn1
inactive: max response (HEK293) -13.9% | max response (HaCat [1]) -20.1% | max response (KB-3-1) 1.4% and -22% | max response (NIH3T3 [2]) -29.5% | Potency (MCC-13) | Potency (MKL-1) | Potency (MKL-2) | Potency (UISO) | Potency (WaGa) | Potency (C33A) | Potency (CAOV3) | Potency (CASKI) | Potency (Es-2) | Potency (HeLa) | Potency (Hek293T [4]) | Potency (JEG-3)

C#Cc1cccc(Nc2ncnc3cc(OCCOC)c(OCCOC)cc23)c1
active: Potency (HEK293) 16.6 µM | Potency (HaCat [1]) 5.9 µM and 944 nM and 651 nM | Potency (WaGa) 29.6 µM
inactive: max response (KB-3-1) -10.3% and -1.91% | Potency (MCC-13) | Potency (MKL-1) | Potency (MKL-2) | Potency (C33A) | Potency (CASKI) | Potency (Es-2) | Potency (HeLa) | Potency (Hek293T [4]) | Potency (JEG-3)

CO[C@@H]1[C@H](N(C)C(=O)c2ccccc2)C[C@H]2O[C@]1(C)n1c3ccccc3c3c4c(c5c6ccccc6n2c5c31)C(=O)NC4
active: Potency (HEK293) 8.33 µM | Potency (HaCat [1]) 3.72 µM | Potency (KB-3-1) 3.32 µM | Potency (NIH3T3 [2]) 1.66 µM | Potency (MCC-13) 2.96 µM | Potency (MCC-26) 4.69 µM

CCn1c(-c2nonc2N)nc2cnc(Oc3cccc(NC(=O)c4ccc(OCCN5CCOCC5)cc4)c3)cc21
active: Potency (HEK293) 11.8 µM | Potency (KB-3-1) 5.9 µM | Potency (NIH3T3 [2]) 14.8 µM
inactive: max response (HaCat [1]) -18.5% | Potency (MCC-26) | Potency (MKL-2)

C1COC(NC(C2CC2)C2CC2)=N1
inactive: max response (HEK293) 3.3% and -8.9% | max response (HaCat [1]) 1.37% and -11.9% | outcome (KB-3-1) | outcome (NIH3T3 [2]) | Potency (MCC-13) | Potency (MCC-26) | Potency (MKL-1) | Potency (MKL-2) | outcome (NIH3T3 [6]) | Potency (UISO) | Potency (WaGa) | Potency (C33A) | Potency (CAOV3) | Potency (CASKI) | Potency (Es-2) | Potency (HeLa) | Potency (Hek293T [4]) | Potency (JEG-3)

CCCn1c(=O)c2[nH]c(C34CC5CC3C[C@@H](C5)C4)nc2n(CCC)c1=O
inactive: max response (HEK293) -11% | max response (HaCat [1]) 4.8% | max response (KB-3-1) 5.05% | max response (NIH3T3 [2]) -0.656% | Potency (MCC-13) | Potency (MCC-26) | Potency (MKL-1) | Potency (MKL-2) | Potency (UISO) | Potency (WaGa)
